Experimental data taken from PubChem BioAssay (NCATS).
Results filed as inconclusive are left out. Activity calls are given as the source filed them. Calls follow the shape of the dose curve; as a rule, active = well fitted inhibition curve with a large enough effect; inconclusive = small, poorly fitted or top-dose-only effect; inactive = no such curve, though single readings can be large or run the other way.

assay: Counterscreen for APE1 Inhibitors: Fluorescent Dye Displacement Validation Assay (AID 1707); settings: fluorescent dye displacement from DNA; series mostly up to 57.1 µM
Source text: In order to distinguish true inhibitors of DNA-processing enzymes from promiscuous DNA-binding compounds among screening assay hits, we developed a homogeneous and miniaturized assay based on fluorescent dye displacement test as originally described by Tse and Boger (Accounts of Chemical Research (2004) 37: 61-69). The assay is based on the strong enhancement of fluorescence when Thiazole Orange (ThO) binds to double-stranded DNA: conversely, in the presence of a DNA-binding compound, Thiazole Orange is displaced from the DNA and its fluorescence is reduced.
Buffer. 50 mM Tris-HCl (pH7.5) containing 50mM NaCl, 2 mM MgCl2, and 0.01% Tween-20.
Buffer containing 250 nM ThO in columns 3 and 4 as negative control (no dsDNA).
Reaction mixture: 250 nM ThO and 50 nM dsDNA at final concentration dispensed throughout the plate: in columns 1, 2, 5-48. Column 1 is neutral (100% activity).
5''TAMRA- TC ACC FTC GTA CGA CTC
3'' AG TGG GAG CAT GCT GAG
where F denotes tetrahydrofuran.
Control: Pintool transfer of control compound WB64 (W4761, Sigma-Aldrich) to column 2 of all assay plates as a two-fold 16-point dilution in duplicate (concentration range 5.75 uM - 0.175 nM).
Four uL of reaction mixtures were dispensed to 1536-well Greiner black solid bottom plates. Compounds (23 nL) were transferred […] in order to measure the endpoint fluorescence using 480 nm excitation and 540 nm emission fluorescence protocol.

For `C[C@@H](Oc1ccc(Oc2cnc3ccc(Cl)cc3n2)cc1)C(=O)O`, which outcome is on record?
The outcome was “inactive”.

Which outcome does the source give for `Nc1ncnc2c1nc(Br)n2C1O[C@H]2COP(=O)(O)O[C@@H]2C1O` (stereo not given in full) here?
Its outcome is “inactive”.

With `CNC(=O)[C@H]1O[C@@H](n2cnc3c(N)ncnc32)[C@H](O)[C@H]1O` as the compound, how does the outcome read?
The outcome was “inactive”.

For `CN1CCc2c(cc(O)c(O)c2Cl)C(c2cccc(Cl)c2)C1` (stereo not given), which outcome is on record?
The outcome was “inactive”.

Which outcome does the source give for `CC#C[C@]1(O)CC[C@H]2C3CCC4=CC(=O)CCC4=C3[C@@H](c3ccc(N(C)C)cc3)C[C@@]21C` (stereo not given in full) here?
Its outcome is “inactive”.

Which outcome does the source give for `NC(=NCc1ccc(Cl)c(Cl)c1)NC(=O)c1nc(Cl)c(N)nc1N` here?
The outcome was “inactive”.

With `CCCC1O[C@@H]2C[C@H]3[C@@H]4CCC5=CC(=O)C=C[C@]5(C)C4[C@@H](O)C[C@]3(C)[C@]2(C(=O)CO)O1` (stereo not given in full) as the compound, how does the outcome read?
Its outcome is “inactive”.

Which outcome does the source give for `CN(C)CCCO[C@H]1C([C@H](O)CO)O[C@@H]2OC(C)(C)O[C@@H]21` (stereo not given in full) here?
Its outcome is “inactive”.

For `COc1ccc2c(c1OC)C(=O)OC2C1c2c(cc3c(c2OC)OCO3)CCN1C` (stereo not given), which outcome is on record?
Its outcome is “inactive”.

With `Nc1ncnc2c1ncn2[C@@H]1O[C@H](COP(=O)(O)OP(=O)(O)OP(=O)(O)OP(=O)(O)OC[C@@H]2O[C@H](n3cnc4c(N)ncnc43)[C@@H](O)[C@@H]2O)[C@H](O)[C@H]1O` as the compound, how does the outcome read?
The outcome was “inactive”.
